From PubChem
DUSP3 inh = inhibitors of human VHR1 phosphatase (DUSP3); P51452; recombinant VHR phosphatase, pNPP absorbance; inhibition, % at 13.3 µM; hit rate 0.52% among 290,000; AID 1654; in the data active = inhibition above about 50%
3CLpro inhibitor = SARS-CoV 3CLpro protease inhibition; P0C6X7; recombinant SARS-CoV 3CLpro, quenched FRET peptide cleavage; inhibition, % at 6 µM; hit rate 0.14% among 290,000; in the data active = inhibition above about 12%
GDH-TPI inh = inhibits GDH-TPI coupling enzymes, artifact for Mtb FBA screen; hit rate 1.2% among 360,000; GDH-TPI coupled enzyme counterscreen, NADH absorbance; inhibition, % at 4.8 µM;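 also: 0% = DMSO wells and 100% = wells lacking the enzyme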
FBA Mtb inh = inhibits M. tuberculosis FBA enzyme | hit rate 2.3% among 360,000 | purified M. tuberculosis FBA, fluorescence read-out | AID 588726 | inhibition, % at 1 µM | P9WQA3; in the data active = inhibition above about 27%;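 also: 0% = vehicle and 100% = reference inhibitor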
CCHFV vOTU inh = blocks the CCHF virus ovarian tumor domain protease; CCHFV vOTU protease, Pep-AMC fluorescence; inhibition, % at 11.5 µM; hit rate 0.55% among 370,000; AID 651958; also: 0% = vehicle wells with enzyme and 100% = no enzyme wells
RecA intein inh = Mtb RecA intein splicing inhibition. hit rate 0.75% among 290,000. cell-free RecA intein splicing, fluorescence. P9WHJ3. inhibition, % (concentration not given with the values). AID 2221; in the data active = inhibition above about 30%;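 also: 0% = vehicle wells and 100% = reference inhibitor control wells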
Target sequence (P9WHJ3 whole entry, looked up): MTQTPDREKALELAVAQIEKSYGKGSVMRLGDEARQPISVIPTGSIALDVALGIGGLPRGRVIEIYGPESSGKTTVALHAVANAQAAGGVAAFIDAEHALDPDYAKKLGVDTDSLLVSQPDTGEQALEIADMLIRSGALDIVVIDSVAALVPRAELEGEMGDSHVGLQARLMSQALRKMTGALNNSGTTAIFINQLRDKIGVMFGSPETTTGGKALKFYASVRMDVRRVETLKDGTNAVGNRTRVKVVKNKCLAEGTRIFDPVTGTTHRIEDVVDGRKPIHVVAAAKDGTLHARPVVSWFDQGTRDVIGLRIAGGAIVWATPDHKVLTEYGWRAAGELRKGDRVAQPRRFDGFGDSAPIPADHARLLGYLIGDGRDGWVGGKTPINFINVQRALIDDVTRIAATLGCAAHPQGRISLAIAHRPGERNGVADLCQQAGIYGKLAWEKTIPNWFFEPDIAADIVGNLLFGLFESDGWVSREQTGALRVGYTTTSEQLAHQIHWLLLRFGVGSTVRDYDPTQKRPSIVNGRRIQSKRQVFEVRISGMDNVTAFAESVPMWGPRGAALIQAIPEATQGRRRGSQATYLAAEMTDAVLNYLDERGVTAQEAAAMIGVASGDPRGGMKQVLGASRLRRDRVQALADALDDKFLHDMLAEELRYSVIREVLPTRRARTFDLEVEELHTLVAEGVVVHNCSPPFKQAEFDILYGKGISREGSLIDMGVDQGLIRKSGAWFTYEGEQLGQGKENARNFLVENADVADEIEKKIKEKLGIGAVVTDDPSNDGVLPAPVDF
Active calls of the source: *; nt = no result given; + = active, no number. Most compounds without a hit are left out; they make up all but 4.7% or so of the library. Rule as the data show it, unless noted: active = inhibition above about 30%; inactive = the rest.

SMILES	DUSP3 inh	3CLpro inhibitor	GDH-TPI inh	FBA Mtb inh	CCHFV vOTU inh	RecA intein inh
O=C(C1CCN(c2ncnc3c2sc2cccc(F)c23)CC1)N1CCN(Cc2ccccc2)CC1	nt	nt	nt	nt	0.9	nt
O=S(=O)(NCCc1cn2ccccc2n1)c1ccc(-c2ccccc2)cc1	57.1*	3.7	6.2	-1.4	10.2	0.0
COc1ccccc1-c1cc(C(F)(F)F)nc(S(=O)(=O)CCCC(=O)Nc2cc(C)on2)n1	16.6	2.5	8.9	-5.3	10.8	24.7
C[C@H](CO)N1C[C@H](C)[C@@H](CN(C)C(=O)Nc2ccc3c(c2)OCO3)OCc2cn(nn2)CCCC1=O	nt	nt	nt	nt	-0.6	nt
CCN(C(=O)c1cnc2scc(C)n2c1=O)c1ccccc1C	-2.4	-1.2	30.8*	3.1	-3.5	-1.5
COC(=O)[C@]12C[C@H](CC(=O)NCc3cccs3)C(=O)N(CCC3=CCCCC3)C1=C[C@H](C1CCCC1)O[C@@H]2C	nt	nt	nt	nt	-2.0	nt
Cc1noc(/C=C/c2ccco2)c1S(=O)(=O)N1CCC(C(=O)NCc2ccco2)CC1	15.4	1.7	33.8*	1.2	26.4	7.3
Nc1nc(CN2CCN(Cc3ccccc3)CC2)nc(N2CCCc3ccccc32)n1	54.4*	-1.8	-1.6	1.4	-2.0	1.1
COc1cccc(/C=N/Nc2ncnc(Cl)c2N)c1O	-0.5	-2.4	31.6*	-4.2	17.0	6.8
CCc1[nH]nc2c1C(c1cccc(OC(=O)N3CCOCC3)c1)C(C#N)=C(N)O2 (stereo unspecified)	6.2	0.1	-1.6	-3.9	-16.0	69.5*
COc1ccc(-c2nnc(SCC(=O)NN=Cc3c(O)ccc4ccccc34)n2-c2ccc(OC)cc2)cc1	nt	nt	nt	nt	9.4	nt
Nc1nc(CN2CCN(c3ccccc3)CC2)nc(N2CCCc3ccccc32)n1	18.2	2.3	1.7	-1.0	4.6	4.6
CCC1Nc2ncnc(N3CCc4ccccc4C3)c2N(Cc2ccc(Br)cc2)C1=O (stereo unspecified)	nt	nt	nt	5.7	nt	nt
COC(=O)[C@]12C[C@H](CC(=O)NCC34CC5CC(CC(C5)C3)C4)C(=O)N(Cc3ccccc3)C1=C[C@H](C1CCCC1)O[C@@H]2C	nt	nt	nt	nt	19.8	nt
Cn1c(-c2ccc[nH]c2=O)nc2cc(Cl)ccc21	20.8	1.8	2.5	137.3*	-51.2	0.8
COc1ccc(/C=N/NC(=S)Nc2ccccc2[N+](=O)[O-])cc1O	-3.6	-9.1	49.4*	-8.6	0.3	14.1
COc1ccc(-n2c(SCC(=O)Nc3nccs3)nc3sc4c(c3c2=O)CCN(C)C4)cc1	14.3	2.5	31.9*	3.3	5.7	16.2
CC(=O)c1ccc(N2CCN(C(=O)C(=O)c3c(C)[nH]c4ccccc34)CC2)cc1	-2.1	2.5	34.0*	-4.0	8.8	-1.7
CN(Cc1cccc(Cl)c1Cl)C(=O)CCNC(=O)c1ccco1	nt	nt	5.6	0.9	16.1	nt
Cc1ncc(CO)c(CNc2ccc(-c3nc4ccccc4[nH]3)cc2)c1O	6.1	-8.1	41.9*	13.5	-8.0	-3.7
NS(=O)(=O)c1ccc(NC(=S)NC(=O)c2ccc(Br)o2)cc1	18.5	-5.6	6.3	-0.1	-5.2	-2.7
COc1cc(OC)cc(-c2c(C#Cc3ccsc3)c3cc(-c4ccc(OC)c(F)c4)ccc3n2C)c1	nt	nt	32.3*	3.6	2.7	nt
CCN1CCN(c2nc(C)nc3c2sc(=S)n3C)CC1	3.4	0.4	34.6*	-0.5	14.8	nt
CN1C(=O)C2C(c3ccc(N(C)C)cc3)=NN(Cc3ccccc3)C2C1=O (stereo unspecified)	1.8	-0.3	43.9*	1.6	-0.1	1.7
Cc1cc(C)cc(S(=O)(=O)c2cnc3ccccc3n2)c1	2.2	1.3	-5.1	-1.3	-8.4	31.5*
SMILES	DUSP3 inh	3CLpro inhibitor	GDH-TPI inh	FBA Mtb inh	CCHFV vOTU inh	RecA intein inh
Nc1ccc(C(=O)N/N=C/c2cn(Cc3cccc(F)c3)c3ccccc23)cc1	1.6	5.0	32.4*	1.6	0.1	-0.4
Cc1cccc(CCNC(=O)C2CCN(S(=O)(=O)c3ccccc3)CC2)c1	6.5	5.0	-0.6	16.1	6.2	2.7
Nc1c(C(=O)Nc2cccc(Cl)c2Cl)sc2nc(-c3cccnc3)ccc12	21.9	-2.8	7.0	-0.8	-10.3	-1.3
CCN1CCc2c(C#N)c(NCc3ccccc3)nc(N(CC)CC)c2C1	55.6*	-2.8	10.7	0.1	13.4	nt
CN(C(=O)CCc1cn(C)c2ccccc12)c1ccc(Oc2cccnc2)cc1	nt	nt	nt	nt	-3.6	nt
COc1ccccc1[C@H]1C(c2ccccc2)=NN(c2ccccc2)[C@@H]1CO	nt	nt	5.2	79.2*	nt	nt
O=C(/C=C/c1ccc(O)c(O)c1)OC1C(O)CC(OC(=O)/C=C/c2ccc(O)c(O)c2)(C(=O)O)CC1O (stereo unspecified)	36.0	-2.8	24.8	-2.5	1.7	-4.4
COC(=O)c1nc(-c2ccc(C)cc2)oc1N(C)C	-4.0	3.5	17.5	114.6*	-45.6	1.0
CCC(C(=O)NCCCN1CC(C)CC(C)C1)n1nc(C)c2sc3ccccc3c2c1=O (stereo unspecified)	18.2	-2.3	2.4	4.5	3.5	-1.2
COc1cccc(/C=N/Nc2nccnc2Cl)c1O	4.3	3.7	8.0	-5.4	8.9	nt
N#Cc1nc(-c2ccc(F)cc2)oc1NCCCn1ccnc1	6.7	-3.4	nt	nt	nt	2.7
Cc1noc(C)c1COC(=O)c1cc2c3ccccc3n(C)c2s1	24.4	-4.7	39.5*	4.8	-3.5	nt
O=C(Cc1c(F)cccc1Cl)NNC(=O)c1ccccc1Cl	nt	nt	3.2	-0.8	10.8	nt
COc1ccc(C(=O)/C=C/Nc2cc(C)on2)c(OC)c1	-11.2	1.1	40.2*	2.1	5.1	-3.6
Cc1sc(=NC(=O)c2ccco2)n(C)c1-c1ccccc1	10.2	3.3	38.5*	0.2	-7.6	2.4
N#Cc1c(-c2cccnc2)cc(-c2ccccc2)nc1N	12.8	2.4	8.9	+	-285.8	-2.3
O=C(Cc1ccccc1)N/N=C/c1ccccc1Cl	9.9	5.0	4.9	-0.5	2.4	-0.7
Cc1nn(-c2ccccc2)c(C)c1N	-12.2	7.9	-7.9	-0.3	7.9	1.6
NC(=O)c1ccc2c(=O)n3c(-c4cc(Cl)c(N)c(Cl)c4)csc3nc2c1	11.2	nt	10.8	2.6	2.3	1.8
O=S1(=O)CCN2C=Nc3sc4c(c3C2=N1)CCCC4	3.3	-0.8	3.5	-2.6	7.3	2.2
COc1ccc(-c2cc(-c3ccccc3)[n+](C)c(-c3ccccc3)c2)cc1	22.3	-0.8	18.6	34.6*	-23.7	-1.0
CN1C(=O)c2ccc(N(C)C)cc2C1=O	-13.9	-1.4	15.7	-2.7	8.1	9.6
